Dicer inh: human Dicer pre-microRNA cleavage inhibition. Q9UPY3. cat-ELCCA pre-miR-21 Dicer processing, chemiluminescence; stronger effect = higher value. z-score at 25 µM. 47,000 compounds, 6% hits; in the data active = z-score above about 3, passing the limit was not always enough;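 note: plate controls were vehicle for no effect and no enzyme for full effect; higher signal means more uncleaved substrate so more Dicer inhibition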
Starred values were filed as active, the others as inactive. This is one part of a sample in which hits are shown more often than they occur.

SMILES | Dicer inh
O=C(Nc1ccc(Cl)cc1)Oc1cccc(N2CCOCC2)c1 | 2
Cc1c(NC(=O)CSc2ccc(Cl)cc2)c(=O)n(-c2ccccc2)n1C | 0.33
Cc1ccc(SC(=O)N2CCOCC2)cc1 | -0.58
N#Cc1sc2nc3ccccc3n2c1/N=C/N1CCOCC1 | -1.4
Cc1c(Br)sc2sc(C(=O)/C=C/N(C)C)c(C)c12 | -0.19
CC(C)(C)NCc1nc(-c2ccc(Cl)cc2)no1 | -0.15
Cc1nn(S(=O)(=O)c2ccc(-c3ccccn3)s2)c(C)c1Br | 0.05
CC1=C(C(=O)OCc2ccccc2)C(c2ccc(C)s2)C2=C(CC(C)(C)CC2=O)N1 (stereo not drawn) | 10
Cc1c(S(=O)(=O)Nc2ccc3c(c2)OCCO3)sc2ccc(Cl)cc12 | 0.83
CC(C)NC(=O)NCCNC(=O)OC(C)(C)C | -0.2
O=C(NCc1ccco1)c1cc2n(n1)C(C(F)(F)F)CC(c1ccc3c(c1)OCO3)N2 (stereo not drawn) | 3.8*
Cn1c(-c2ccc3nc(-c4ccc(N)cc4)[nH]c3c2)nc2cc(N)ccc21 | 5.7*
COc1cc(C2Nc3ccccc3NC3=C2C(=O)CC(c2ccccc2Cl)C3)ccc1O (stereo not drawn) | 2.5
CCn1c(CSc2nc(C)cc(=O)[nH]2)nc2ccccc21 | 1
CCCOc1ccc(C2c3c(oc4ccccc4c3=O)C(=O)N2c2ccc(C)cn2)cc1OCC (stereo not drawn) | -0.52
O=c1c(=O)n2c(nn1CN1CCOCC1)sc1ccccc12 | 4.3*
O=C(Nc1nc([N+](=O)[O-])cs1)c1cc2ccccc2o1 | 2.6
Cc1cc(S(=O)(=O)Nc2cccc(F)c2)c(C)c(S(=O)(=O)c2ccccc2)c1 | 1.8
CCCc1cc(C(=O)Nc2ccc(N(CC)CC)cc2)nn1-c1ccccc1 | 4.4*
Cc1ccc(S(=O)(=O)NC2c3cccc4cccc(c34)C2Sc2ncccn2)cc1 (stereo not drawn) | 1.8
S=C(NCc1cccnc1)c1ccccc1 | -0.17
CSc1nsc(SC)c1C(=O)N1CCN(S(=O)(=O)c2ccc(C)cc2)C1C(C)C (stereo not drawn) | 0.41
O=C(Oc1ccc2cc(Br)ccc2c1)c1ccco1 | 5.8*
CCC1C(=O)N=C(SCC(=O)Nc2ncccn2)NC1=O (stereo not drawn) | 0.96
O=C(O)Cn1cnc(-c2ccc(Br)cc2)c1 | 1.6
SMILES | Dicer inh
O=C(COc1ccccc1)N(Cc1cccs1)C1CCS(=O)(=O)C1 (stereo not drawn) | 3.1*
COc1ccc(/C=C/c2nn3c(Cc4ccccc4)nnc3s2)cc1 | 0.34
O=C(O)c1ccc(N2C(=O)CC(N3CCOCC3)C2=O)cc1 (stereo not drawn) | -1.7
CN1Cc2sccc2C(c2ccc(O)c(O)c2)C1 (stereo not drawn) | 4.8*
Cc1ccc(-c2nnc(SCC(=O)O)o2)cc1 | 0.56
CCn1c2c(c(=O)[nH]c1=O)C(c1ccc(Br)cc1)C1=C(N2)c2ccccc2C1=O (stereo not drawn) | 0.19
Cc1ccc(OC2=NS(=O)(=O)c3ccccc32)cc1 | 0.25
COc1ccc(/C(O)=C2\C(=O)C(=O)N(CCCN(C)C)C2c2ccccc2)cc1 (stereo not drawn) | 1.4
CCC[C@@H]1C[C@@H](C(=O)N[C@@H]([C@H]2O[C@H](SC)[C@H](O)[C@@H](O)[C@H]2O)[C@@H](C)O)N(C)C1 | 0.17
CCOc1ccccc1C1C(C(=O)OC)=C(C)NC2=C1C(=O)c1ccccc12 (stereo not drawn) | 0.84
CNC(=O)N(Cc1cccnc1)Cc1cccc(Cl)c1Cl | 2
CCOC(=O)C(NC(=O)c1cccc(Cl)c1)(OCc1ccc(F)cc1)C(F)(F)F (stereo not drawn) | -0.32
Cc1ccc(-c2nnc3c4ccccc4c(C)nn23)cc1S(=O)(=O)N1CCCCC1 | 1.4
COc1ccc(NC(=O)Nc2c(C)noc2-c2ccccc2)cc1 | 1.5
Cc1c(Cc2c(F)cccc2Cl)c(=O)oc2cc(O)ccc12 | -0.21
O=C(O)CCCC(=O)Nc1nc2nccc(-c3ccccc3)n2n1 | -0.66
Nc1nc2c(c(=O)[nH]1)C(c1ccc(OCc3ccccc3Cl)cc1)CC(=O)N2 (stereo not drawn) | 0.29
Cn1c2c(c(=O)n(C)c1=O)CN(CCc1ccc(Cl)c(Cl)c1)CN2 | -5.6
CC1CC(=O)Nc2ccccc2N1S(=O)(=O)c1ccc(C(F)(F)F)cc1 (stereo not drawn) | -1.2
CCc1n(CC)c2ccccc2[n+]1CC(O)COc1ccc(F)cc1 (stereo not drawn) | 5*
COc1ccc(OC)c(CN2CCN(C3CCCCC3)CC2)c1 | 3.1*
Cc1cc2n(n1)C(c1cc(Br)ccc1O)Nc1c(C)cccc1-2 (stereo not drawn) | 8.7
COc1ccc(C2CC(=O)C3=C(C2)Nc2ccccc2NC3c2ccc(OC(C)=O)c(OC)c2)cc1 (stereo not drawn) | 1.6
COc1cc(C2C(C(=O)OC(C)C)=C(C)NC3=C2C(=O)CCC3)cc(Br)c1O (stereo not drawn) | 1.2
CCN(CC)C(=O)Cn1cc(C(=O)C2CC2)c2ccccc21 | 4.1*
CN=C(Nc1ccc(C)cc1C)SC | 0.13
Cc1c(C(=O)N(Cc2cccs2)C2CCS(=O)(=O)C2)oc2ccccc12 (stereo not drawn) | 1.7
Cc1ccc(OCCSc2n[nH]c3nc4ccccc4n23)cc1 | 6.2*
CSc1ccccc1NC1=NS(=O)(=O)c2ccccc21 | -0.02
Cc1cc(C)cc(NS(C)(=O)=O)c1 | 1.1
